Results as given in PubChem BioAssay (NCI).
Several values for one entry are separate records, joined by “and”; a condition that tells them apart may be missing. Equal values may be shown once. About 83,000 compounds went through this panel and 20% of them were active in at least one assay; those are over-represented in the sample as a whole.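 A percent growth of 40 corresponds to 60% growth inhibition; 0 means no net growth; -100 means all cells died. Active threshold: below 10.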 Activity calls are given as the source filed them.

The molecules below were run on HL-60(TB) leukemia (assay: NCI-60 one-dose screen, 48 h (100 = growth as untreated, 0 = no growth, -100 = all killed)). Details: 10 µM unless noted.

SMILES | growth
O=c1cc(-c2ccccc2)oc2c(O)c(O)ccc12 | 59.4% (inactive)
Cc1ccc2nc3c(n2c1)C(=O)C(=O)c1ccccc1-3 | -59.1% (active)
O=C(/C=C/c1ccccc1)c1cccc(O)c1 | 72.1% (inactive)
CC1SC(=S)N(c2ccc(Cl)cc2)C1=O (stereo not given) | 82.7% (inactive) and 98.2% (inactive)
COc1cc(/C=N/NC(=O)c2cnn3c2NC(c2ccccc2)C3)ccc1OC1CCCC1 (stereo not given) | 40.8% (inactive)
CO[C@H]1/C=C/O[C@@]2(C)Oc3c(C)c(O)c4c(O)c(c(/C=N/N5CCN(C)CC5)c(O)c4c3C2=O)NC(=O)/C(C)=C\C=C\C(C)[C@H](O)[C@@H](C)[C@@H](O)[C@@H](C)[C@@H](OC(C)=O)[C@@H]1C (stereo not given in full) | 104% (inactive)
c1ccc2c(c1)oc1c3c(ccc12)NCCC3 | 91.8% (inactive)
O=C(Nc1ccc(-n2cc(-c3ccncc3)c(-c3ccc(O)c(Cl)c3)n2)cc1)Nc1ccc(Cl)c(C(F)(F)F)c1 | -4.77% (active)
CCOC(=O)c1ccc(NC(=O)c2nc(-c3cc(OC)c(OC)c(OC)c3)n(-c3ccc(Cl)cc3)n2)cc1 | 77.3% (inactive)
CC(C)(C)c1ccc(O)c(-c2ccccc2)c1 | 0.4% (active)
CCOC(=O)C(=Cc1cccc(Cl)c1)C(=O)OCC | -2% (active)
COc1cc2nc(-c3ccc(C(F)(F)F)cc3)cc(OCCCN3CCCCC3)c2cc1OC | 25% (inactive)
COc1ccc(/C=C\c2cc(OC)c(OC)c(OC)c2)c(NS(=O)(=O)c2ccc(C(C)(C)C)cc2)c1O | 6.05% (active)
Nc1c(C(=O)Nc2ccccc2Cl)sc2nc3c(cc12)C(O)CCC3 (stereo not given) | 0.926% (active)
Cc1cc(Cl)ccc1NC(=O)c1cc2ccccc2cc1O | 1.45% (active)
Nc1ccc(S(=O)(=O)c2ccc(N)cc2)cc1 | 67.4% (inactive)
CC(=O)Nc1ccc(S(=O)(=O)Cl)cc1 | 103% (inactive)
COC(=O)[C@]12CC[C@@H](C)[C@H](C)[C@@H]1C1=CC[C@@H]3[C@@]4(C)CC(=O)[C@H](OC(=O)c5ccco5)[C@@]5(C)COC(=C45)C[C@@]3(C)[C@]1(C)CC2 | 24.6% (inactive)
CN(C)CCC(=O)Nc1ccc(-n2cc(-c3cccc(NC(=S)Nc4cccc(-c5cn(-c6ccc(NC(=O)CCN(C)C)cc6)nn5)c4)c3)nn2)cc1 | 94% (inactive)
CS(=O)(=O)c1ccc(C(=O)N/N=C/c2ccccc2O)cc1 | 6.35% (active)
CCOC(=O)C1OC2(CCCC2)OC1C(=O)OCC (stereo not given) | 87.4% (inactive)
CCCCCCN(CCCCCC)c1ccc(/C=C2/SC(=O)N(c3nc(N4CCCC4)nc(N4CCCC4)n3)C2=O)c(C)c1 | 20.2% (inactive)
N#Cc1c(-c2ccc(Cl)cc2)nc(NN=Cc2cccc(O)c2)nc1N1CCOCC1 | 66.6% (inactive)
COC(=O)[C@H]1[C@H]2C[C@@H]3c4[nH]c5cc(OC)ccc5c4CCN3C[C@H]2C[C@@H](OC(=O)/C=C/c2cc(OC)c(OC)c(OC)c2)[C@@H]1OC | -40.1% (active)
N#CC(C#N)=NO | 104% (inactive)
